From PubChem BioAssay
Rows were chosen to be rich in hits. Some 3.2% of all compounds tested hit in one or more screens of this group.
GoLoco inh red: qHTS Assay for Inhibitors of RGS12 GoLoco Motif Activity (Red Fluorophore); Potency, µM (top dose mostly 61.6 µM), for the others: at the highest dose activity, negative = inhibition, actives largely listed as inhibitors; Gai1:RGS12 GoLoco peptide FP, rhodamine, 10 min; actives 0.44% (n = 230,000); Guanine nucleotide-binding protein G(i) subunit alpha-1 (Homo sapiens), P63096; AID 880, 2007; active means well fitted inhibition curve with a large enough effect, not every such curve was filed as active; inactive means no such curve, though single readings can be large or run the other way; further: nearly all actives have a fitted effect of over 30% in size
Target sequence (P63096 whole entry, looked up): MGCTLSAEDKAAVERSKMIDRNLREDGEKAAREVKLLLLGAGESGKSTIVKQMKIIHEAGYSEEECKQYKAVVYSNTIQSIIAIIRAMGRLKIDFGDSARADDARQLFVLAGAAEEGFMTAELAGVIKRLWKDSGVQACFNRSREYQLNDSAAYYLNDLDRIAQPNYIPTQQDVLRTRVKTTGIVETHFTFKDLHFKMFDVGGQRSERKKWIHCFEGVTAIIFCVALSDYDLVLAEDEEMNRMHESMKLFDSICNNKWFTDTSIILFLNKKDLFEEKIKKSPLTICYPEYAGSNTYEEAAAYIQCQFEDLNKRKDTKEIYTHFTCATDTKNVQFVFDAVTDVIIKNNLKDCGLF
TRb SRC2 PPI: qHTS for Inhibitors of the Interaction of Thyroid Hormone Receptor and Steroid Receptor Coregulator 2. TRbeta-SRC2 peptide binding, fluorescence polarization; receptor liganded with 1 µM T3. Potency, µM (titrated, usually from 106 µM), inactives show at the highest dose activity change, negative = inhibition, most hits filed as inhibitors. actives 0.065% (n = 280,000). AID 1469, 2008;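 further: plate controls were bound peptide for no effect and peptide without receptor for full effect; nearly all actives have a fitted effect of over 50% in size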
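Read-out is fluorescence polarization (555 nm excitation, 632 nm emission) of a Texas Red SRC2 coactivator peptide; loss of signal reflects blocked binding to human TRb ligand-binding domain in the presence of 1 uM T3.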
Tau fibril FP: qHTS for Inhibitors of Tau Fibril Formation, Fluorescence Polarization; Microtubule-associated protein tau (Homo sapiens), P10636; K18 P301L tau heparin fibrillization, Alexa594 FP, 6 h; Potency, µM (series often up to 57.7 µM), inactives show at the top dose activity, negative = inhibition, usual class: inhibitors; actives 0.39% (n = 280,000); AID 1468, 2008; further: nearly all actives have a fitted effect of over 55% in size
Target sequence (P10636 561-689 P618L limits assumed): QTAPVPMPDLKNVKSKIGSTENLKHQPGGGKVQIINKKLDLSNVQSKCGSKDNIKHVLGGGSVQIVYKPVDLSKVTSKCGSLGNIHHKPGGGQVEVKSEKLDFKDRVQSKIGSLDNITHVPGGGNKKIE
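Human tau K18 […] P301L fragment, 15 uM unlabeled plus 0.24 uM Alexa 594-labeled tau (final), with compound and 20 uM heparin in 100 mM sodium acetate pH 7; 6 hr at 37 C, then Alexa 594 FP read.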
TexasRed fluor: Total Fluorescence Counterscreen for Inhibitors of the Interaction of Thyroid Hormone Receptor and Steroid Receptor Coregulator 2 | actives 0.29% (n = 280,000) | Potency, µM (top dose mostly 106 µM), inactives show at the top dose fluorescence change, negative = quenching | AID 1479, 2009 | TRb/SRC2 Texas Red total fluorescence interference; active means well fitted curve in either direction with a large enough effect; inconclusive means small, poorly fitted or top-dose-only effect
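Human TRb ligand-binding domain at 0.6 uM with 20 nM Texas Red SRC2 peptide in Tris buffer containing 1 uM T3 and 5% DMSO, incubated with compound 5 h at ambient temperature. Total fluorescence (555/632 nm) calculated as parallel + 2 × perpendicular.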
Tau fluor cs: Counterscreen qHTS for Inhibitors of Tau Fibril Formation, Fluorescence Polarization. tau K18 P301L Alexa594 fluorescence, heparin fibrillization. Potency, µM (series often up to 57.7 µM), for the others: at the top dose activity change, negative = decrease. actives 0.93% (n = 280,000). AID 1463, 2008; further: nearly all actives have a fitted effect of over 55% in size
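Human K18 P301L tau (15 uM unlabeled plus 0.24 uM Alexa 594-labeled, final) in 100 mM sodium acetate pH 7 was mixed with compound and 20 uM heparin and incubated 6 hr at 37 C.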
Tau ThT inhib: qHTS for Inhibitors of Tau Fibril Formation, Thioflavin T Binding | recombinant tau K18 P301L (four-repeat tau fragment), heparin-induced fibrillization, ThT fluorescence | Potency, µM (titrated, usually from 57.4 µM), inactives show at the highest dose activity, negative = inhibition, hits mostly inhibitors | Microtubule-associated protein tau (Homo sapiens), P10636 | AID 1460, 2008 | actives 2.1% (n = 270,000); further: nearly all actives have a fitted effect of over 55% in size
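Heparin-induced fibrillization of the P301L-mutant K18 repeat-domain fragment of human tau was followed by ThT binding in quantitative high-throughput format.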
The depositor's hits bear a star; ? = inconclusive; . = no result shown; [ ] = remark or other dose. Unless noted, the call rests on the fitted dose curve; in most records, active means well fitted curve in the direction sought with a large enough effect; inconclusive means small, poorly fitted or top-dose-only effect, or another doubt; inactive means no such curve, though single readings can be large; an effect the other way counts as inactive or inconclusive. Unless noted, on the % scale 0 is the no-effect control and ±100 the full control effect; potency means the concentration at half of the fitted maximal effect.

SMILES	GoLoco inh red	TRb SRC2 PPI	Tau fibril FP	TexasRed fluor	Tau fluor cs	Tau ThT inhib
Nc1ccc(S(N)(=O)=O)cc1N	11%	3%	-17%	-1%	?	13µM*
OC[C@@H]1O[C@@H](N2CCN([C@@H]3O[C@@H](CO)[C@@H](O)[C@H](O)[C@H]3O)CC2)[C@@H](O)[C@H](O)[C@H]1O	0%[14.2 µM]	.	.	.	.	.
CCc1ccc(NC(=O)Cn2c(=O)c3cccn3c3ccccc32)cc1	.	3%	20µM*	?	?	12%
CCOc1ccc(NC(=O)Cn2c(=O)n(Cc3nc(-c4ccccc4)no3)c(=O)c3cc4c(cc32)OCO4)cc1	.	-6%	?	0%	-30%	3%
Fc1cc(F)c2nc(Nc3nc4cc5c(cc4s3)OCO5)sc2c1	7%	24%	4%	35µM*[quencher]	5µM*[quencher]	?
CN(C)c1ccc(/C=C2\N=C(c3ccc(Cl)c([N+](=O)[O-])c3)NC2=O)cc1	262%	6%	-15%	5%	?	0.89µM*
CC(=O)Nc1sc(N/N=C\c2cccc(Cl)c2)nc1-c1cccs1	13%	-2%	-6%	-3%	?	10µM*
COc1ccc(/C=C2\CCn3c2nc2cc(C(=O)O)ccc2c3=O)cc1O	2%	?	7%	0.32µM*[quencher]	-6%	-3%
CS(=O)(=O)NCCNc1ccc(C(F)(F)F)cc1[N+](=O)[O-]	11%	1%	-3%	0%	-2%	-18%
COc1cc(NS(C)(=O)=O)ccc1Nc1c2ccccc2nc2ccccc12	-11%	1%	-1%	-4%	?	14µM*
CC1=C(/C=C\C(=O)O)C(C)(C)CCC1	-7%[14.2 µM]	.	.	.	.	.
CCCCN(CCO)CCCC	16µM*	4%	.	-2%	.	.
O=C(/C=C/c1ccccc1)NC(=S)NNC(=O)c1ccco1	9%	-14%	1%	-4%	-13%	?
CCOc1ccc(/C=C/C(=O)c2ccccc2)cc1	5%	3%	6%	-2%	-19%	?
COC(=O)[C@H]1O[C@@H](c2cc(OC)c(C)c(OC)c2OCc2ccccc2)[C@H](C)[C@H]2O[C@@]12C	3%	9%	-15%	-1%	-19%	-4%
CC(C)n1c(O)c(/C=C2\C=NN=C2c2ccccc2)sc1=S	4%	3%	14µM*	0%	?	-11%
NC(=O)CCCCC(N)=O	-3%	-6%	.	0%	.	.
O=C1C(=O)N(Cc2cccc([N+](=O)[O-])c2)c2ccccc21	-5%	3%	5%	-1%	3%	-13%
Cc1ccc2c(c1)c(N=Nc1cccc(C(=O)O)c1)c(O)n2C	11%	0%	2%	-14%	-7%	14µM*
CC(C)C[C@@H](CC(=O)N[C@H](CC(=O)N[C@@H]1CCCC[C@H]1C(=O)N[C@H](CC(=O)N[C@@H](CCC(=O)O)CC(=O)O)CC(C)C)C(C)C)NC(=O)[C@@H]1CNCC[C@H]1N	-3%	4%	-8%	-2%	-12%	?
C(=N\Nc1nc2ccccc2[nH]1)/c1cccc2cccnc12	20%	-1%	8%	-10%	?	4.5µM*
COC(=O)N=Nc1c(O)[nH]c2ccc(Br)cc12	11%	-4%	5%	0%	-2%	?
CCN(CCO)c1ccc(NC(=S)Nc2cccc(S(=O)(=O)N(C)C)c2)cc1	1%	?	?	-13%	?	14µM*
Nc1c(Cl)ncnc1N/N=C/c1ccccn1	-6%	2%	-4%	-5%	-14%	?
Cc1ccc(/C=N/n2c(C)nnc2C)s1	-11%	2%	4%	2%	-6%	-8%
SMILES	GoLoco inh red	TRb SRC2 PPI	Tau fibril FP	TexasRed fluor	Tau fluor cs	Tau ThT inhib
N#CC1=C(S)N=C(N)C(c2nc(-c3ccccc3)cs2)C12CCCC2 (stereo unspecified)	28%	-19%	?	0%	?	28µM*
CC[C@@H](c1ccccc1)n1c(=O)n2n(c1=O)[C@H]1[C@H](O)[C@H]3O[C@@H]3/C(=N/OC/C=C(\C)CCC=C(C)C)[C@@H]1CC2	.	-1%[11.2 µM]	-4%[11.6 µM]	0%[11.2 µM]	-1%[11.6 µM]	-4%[11.5 µM]
O=c1oc2ccccc2cc1-c1csc(NN=C2CCCCC2)n1	8%	-12%	-9%	-10%	25µM*[quencher]	?
Cn1cc(C(=O)N/N=C/C2=C(N3CCOCC3)C(=C\c3ccccc3)/CC2)ccc1=O	7%	-11%	16%	2%	-12%	?
Cc1[nH]c2ccccc2c1/C=N/NC(=O)c1cc(C(C)(C)C)[nH]n1	2%	-1%	?	-5%	?	.
Clc1ccc2c(c1)c1cc(Cl)ccc1n2CN1CCOCC1	-5%	-21%	13µM*	0%	?	?
O=C(O)c1cccc(S(=O)(=O)Nc2ccc3[nH]c(=O)[nH]c3c2)c1	2%	-1%	-12%	-4%	?	?
Cc1cccc(N=C2NC(=O)/C(=C3/C(=O)N(C)c4ccccc43)S2)c1C	.	-11%	2%	-1%	?	10µM*
O=C(COC(=O)c1ccccc1Cc1ccccc1)Nc1ccc(SC(F)F)cc1	3%	-5%	25µM*	0%	?	3%
CCN(CC)c1ccc(NC(=O)c2ccccc2Br)cc1S(=O)(=O)Nc1ccccc1OC	-10%	3%	?	-2%	-28%	25µM*
COC(=O)C/C=C\[C@@H](C)[C@@H](/C=N\O[C@@H](C)c1cn([C@H]2COC[C@H]2O)nn1)NS(=O)(=O)c1ccc(C)cc1	.	2%[11.2 µM]	4%[11.6 µM]	-1%[11.2 µM]	2%[11.6 µM]	-3%[11.5 µM]
CN(C)S(=O)(=O)c1cccc(-n2sc3ccccc3c2=O)c1	14µM*	-6%	?	-4%	-22%	?
C[C@H](N)C(=O)N[C@@H](CO)C(=O)N[C@H](C(=O)N[C@H](C(=O)N[C@H](C(=O)N[C@@H](CC(N)=O)C(=O)N[C@@H](Cc1ccc(O)cc1)C(=O)N[C@H](C(=O)O)[C@@H](C)O)[C@@H](C)O)[C@@H](C)O)[C@@H](C)O	.	-1%	.	1%	.	.
COC(=O)C1=C(C)N(Cc2cccnc2)C(=O)/C1=C\c1sccc1C	15%	4%	3%	-3%	-28%	14µM*
N=c1c(-c2nc3ccccc3[nH]2)cc(C(=O)c2cccs2)nn1-c1ccccc1	-36%	-6%	-4%	0%	-4%	-2%
